MCF10A rerep: induces DNA re-replication in MCF 10a normal breast cells; MCF 10A DNA re-replication, Hoechst nuclear intensity, 48 h; Potency, µM (series often up to 46.1 µM), without a hit: at the highest dose activity, positive = re-replication, hits mostly activators; 350,000 compounds, 2.9% hits; AID 624296; further: % of control where 0% means no effect; nearly all actives have a fitted effect of over 50% in size
SW480 rerep: inducers of DNA re-replication in SW480 colon cancer cells | SW480 DNA re-replication, Hoechst DNA content imaging, 48 h | Potency, µM (highest dose often 46.1 µM), for the others: top-dose re-replication activation, most hits filed as activators | 340,000 compounds, 1.8% hits; further: % of control where 0% means no effect; nearly all actives have a fitted effect of over 55% in size
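250 cells/well; 23 nL cpd via pin tool; 48 hr, 37 C, 5% CO2; Hoechst 40 min; imager read of total nuclear intensity, ex 405/em 500-530 nm.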
ELG1 DNA repair: ELG1-dependent DNA repair inhibition | AID 504467 | HEK293T ELG1-luciferase reporter, luminescence, 16 h; DNA damage induced by 5-fluorouridine | 330,000 compounds, 2.3% hits | Potency, µM (titrated, usually from 46.1 µM), without a hit: top-dose activity change, negative = inhibition, hits mostly inhibitors; further: on the % scale 0 is the no-effect control and ±100 the full control effect; nearly all actives have a fitted effect of over 55% in size
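5-Fluorouridine DNA damage + compound/DMSO, 2,000 cells/well, 16 h, 37 °C/5% CO2. ONE-Glo, 30 min RT, luminescence. Readout = decrease in reporter signal.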
KB-3-1 cytotox: KB-3-1 parental cell cytotoxicity. KB-3-1 viability, CellTiter-Glo ATP luminescence, 72 h. Potency, µM (highest dose often 46.1 µM), hits mostly cytotoxic. 400,000 compounds, 1.4% hits; further: on the % scale 0 is the no-effect control and ±100 the full control effect; nearly all actives have a fitted effect of over 60% in size
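Viability of parental KB-3-1 cells, measured by CellTiter-Glo luminescence, followed a 72 h incubation at 37 °C with pinned compounds in phenol-red-free DMEM containing 10% FBS.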
KB-V1 MDR tox: KB-V1 MDR subline cytotoxicity. KB-V1 MDR cells viability, CellTiter-Glo, 72 h. AID 1347076. 400,000 compounds, 3.4% hits. Potency, µM (titrated, usually from 46.1 µM), actives largely listed as cytotoxic; further: on the % scale 0 is the no-effect control and ±100 the full control effect; nearly all actives have a fitted effect of over 60% in size
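In this primary screen, KB-V1 cells overexpressing P-gp are incubated with library compounds (lowest to highest concentration) for 72 h at 37 degrees C before a luminescent ATP viability read.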
An asterisk follows results filed as active; i = inactive; ? = inconclusive; nt = no result shown. Sampled rows, rich in hits. Any-hit rate of the full collection: about 8.2%. The call rests on the fitted dose curve; in most records, active means well fitted curve in the direction sought with a large enough effect; inconclusive means small, poorly fitted or top-dose-only effect, or another doubt; inactive means no such curve, though single readings can be large; an effect the other way counts as inactive or inconclusive. Potency means the concentration at half of the fitted maximal effect.

SMILES | MCF10A rerep | SW480 rerep | ELG1 DNA repair | KB-3-1 cytotox | KB-V1 MDR tox
Nc1nc2ccc(Cl)cc2cc1C(=O)NCCc1c[nH]c2ccccc12 | nt | nt | nt | 9.2µM* | i
CSc1ncccc1C(=O)Nc1cc(Cl)ccc1N1CCOCC1 | 13% | 5% | 10% | ? | 21µM*
Cc1ccc(Nc2nc(=O)c3cccnc3s2)cc1 | 16µM* | 9.2µM* | ? | i | i
COc1ccc(-n2nnnc2S(=O)(=O)Cc2ccc(C(=O)O)cc2)cc1 | 16µM* | 7.3µM* | ? | i | i
CCc1ccc2oc(C(=O)Nc3sc4c(c3C(=O)NC)CCCC4)cc(=O)c2c1 | nt | nt | nt | i | i
Cc1ccc(NC(=O)c2cc(-c3cccs3)nc3ccccc23)c(C)c1 | nt | nt | nt | i | i
CC(NCc1ccc2c(c1)n(C)c(=O)n2C)c1ccccc1 (stereo unspecified) | nt | nt | nt | i | i
CN(N=O)c1ccc(/C=C2\C=Cc3ccccc32)cc1 | nt | nt | nt | ? | i
CC(/C=N/NC(=O)CSc1nc2ccccc2n1C)=C\c1ccco1 | 21µM* | ? | -18% | i | ?
Cc1cc(C)nc(SCC(=O)Nc2ccc(S(=O)(=O)NCCO)cc2)n1 | 7% | 2% | -1% | i | i
O=C1CCC(/C=C/c2ccccc2)=NN1 | 0% | -31% | ? | ? | 5.2µM*
c1ccc(CN2CCN(c3nc(-c4ccccc4)nc4ccccc34)CC2)cc1 | ? | ? | ? | i | i
CC(C)CCNC(=O)C(c1ccc(O)cc1)N(Cc1cccs1)C(=O)C1COc2ccccc2O1 (stereo unspecified) | ? | ? | 21µM* | ? | ?
Cc1ccc(NC(=O)c2ccc(C(=O)c3ccccc3)cc2)nc1 | 1% | ? | ? | 15µM* | ?
Cc1ccc(CN(C(=O)c2cc3ccccc3oc2=O)C2CCS(=O)(=O)C2)cc1 (stereo unspecified) | -3% | -8% | ? | i | 15µM*
Cc1nc(-c2ccccc2)sc1-c1n[nH]c(=S)n1C | 15% | 23µM* | 12% | i | ?
COc1ccccc1Nc1ncnc2scc(-c3ccc(F)cc3)c12 | nt | nt | nt | ? | i
COc1ccc(-c2cc(C(F)(F)F)nc(SCC(=O)NCCc3ccccc3)n2)cc1OC | nt | nt | nt | i | i
COc1ccc(OCCC(=O)OCC(=O)Nc2cccc(S(=O)(=O)N3CCCCC3)c2)cc1 | ? | ? | 5% | i | i
COC(=O)/C(=N\OCc1ccc(C#N)cc1)c1c(C)nn(C)c1C | -1% | -31% | 6% | i | i
CC1CCC(NC(=O)C2CCN(C(=O)Nc3ccccc3)CC2)CC1 (stereo unspecified) | ? | -1% | 20% | i | 16µM*
O=C(CCc1nc(-c2ccc(Cl)cc2)no1)NCc1ccccc1CN1CCOCC1 | 2% | 2% | ? | ? | ?
Cc1ccc(CCNc2ncnc3onc(C)c23)cc1 | nt | nt | nt | 2.9µM* | i
CCCSc1nnc(NC(=O)Cc2coc3cc(C)ccc23)s1 | nt | nt | nt | i | i
Cc1cc2c(cc1C)CSC(c1ccccc1OC(=O)C(C)(C)C)SC2 | 12µM* | 7% | 7% | i | i
O=c1[nH]c2cc3c(cc2cc1CN(Cc1ccccc1)Cc1nnnn1Cc1ccco1)OCCO3 | -7% | ? | ? | i | 23µM*
Cc1cc(NC(=O)CN2C(=O)NC(c3ccccc3)(c3ccc(C)c(C)c3)C2=O)no1 (stereo unspecified) | -2% | 1% | ? | i | i
Cc1ccc(-n2nc(C(=O)N3CCCCC3)c(=O)n(C)c2=O)cc1 | nt | nt | nt | i | i
O=C(c1ccc(Oc2ccc(C(F)(F)F)cn2)cc1)N1CCN(c2ccccc2)CC1 | 26% | -3% | -5% | ? | 21µM*

Screening results (PubChem)
